HTR5A inv ctr: HTR5A inverse agonists in luminescence cell assay, primary screen, counter-screen for OPRM1-OPRD1 heterodimer inverse agonist project, full-deck HTS; 340,000 compounds, 0.083% hits; HTR5A cell line, inverse agonism; inhibition, % at 9.3 µM; AID 504634, 2011; 5-hydroxytryptamine receptor 5A (Homo sapiens), P47898; in the data active = inhibition mostly above about 23%, no sharp cut-off; inactive = mostly below about 18%;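 note: 0% = cells with DMSO and 100% = no-cell wells with DMSO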
OPRM1-OPRD1 ag: agonists of OPRM1-OPRD1 heterodimerization, primary screen, cell-based, luminescence; Mu-type opioid receptor (Homo sapiens) + Delta-type opioid receptor (Homo sapiens), …; cells; activation, % at 9.3 µM; 340,000 compounds, 0.3% hits; AID 504326, 2011; in the data active = activation above about 18%;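 note: 0% = vehicle-treated cells and 100% = reference agonist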
HTR2A ag: mouse Htr2a agonists via beta-arrestin recruitment, primary screen, cell-based, luminescence | activation, % at 7.6 µM | 360,000 compounds, 0.66% hits | CHO-K1 mHTR2A beta-arrestin complementation; percent of 30 µM serotonin response | 5-hydroxytryptamine receptor 2A (Mus musculus), P35363;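 active = activation above a run cutoff, the mean activation of all tested compounds plus 3 SD, cut at about 14% in these data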;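 note: 0% = plate median of compound wells and 100% = 30 µM serotonin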
MOR-DOR inv ag: inverse agonists of MOR-DOR heterodimerization, primary screen, cell-based, luminescence. AID 504357, 2011. Mu-type opioid receptor (Homo sapiens) + Delta-type opioid receptor (Homo sapiens), …. 340,000 compounds, 0.21% hits. cell-based MOR-DOR heterodimer luminescence, inverse agonism. inhibition, % at 9.3 µM; in the data active = inhibition above about 22%, passing the limit was not always enough;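 note: 0% = cells with DMSO and 100% = wells without cells with DMSO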
HTR5A ag ctr: HTR5A agonists in luminescence cell assay, primary screen, counter-screen for OPRM1-OPRD1 heterodimer agonist project, full-deck HTS. AID 504692, 2011. activation, % at 9.3 µM. 5-hydroxytryptamine receptor 5A (Homo sapiens), P47898. cell-based. 340,000 compounds, 0.61% hits; in the data active = activation mostly above about 9.5%, no sharp cut-off; inactive = mostly below about 7.6%;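 note: 0% = cells with vehicle only and 100% = reference agonist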
sPLA2-III inh: human group III sPLA2 inhibitors, primary screen, biochemical, QFRET, BODIPY PC-A2 liposome substrate; Group 3 secretory phospholipase A2 (Homo sapiens), Q9NZ20; inhibition, % at 12.2 µM; 370,000 compounds, 0.56% hits; QFRET BODIPY PC-A2 liposome hydrolysis, fluorescence; AID 743126, 2013;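 active = inhibition above mean plus 3 SD of compounds lying within the high and low control bounds, cut at about 19% in these data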;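 note: 0% = median of test compound wells and 100% = no enzyme DMSO wells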
Target sequence (Q9NZ20 whole entry, looked up): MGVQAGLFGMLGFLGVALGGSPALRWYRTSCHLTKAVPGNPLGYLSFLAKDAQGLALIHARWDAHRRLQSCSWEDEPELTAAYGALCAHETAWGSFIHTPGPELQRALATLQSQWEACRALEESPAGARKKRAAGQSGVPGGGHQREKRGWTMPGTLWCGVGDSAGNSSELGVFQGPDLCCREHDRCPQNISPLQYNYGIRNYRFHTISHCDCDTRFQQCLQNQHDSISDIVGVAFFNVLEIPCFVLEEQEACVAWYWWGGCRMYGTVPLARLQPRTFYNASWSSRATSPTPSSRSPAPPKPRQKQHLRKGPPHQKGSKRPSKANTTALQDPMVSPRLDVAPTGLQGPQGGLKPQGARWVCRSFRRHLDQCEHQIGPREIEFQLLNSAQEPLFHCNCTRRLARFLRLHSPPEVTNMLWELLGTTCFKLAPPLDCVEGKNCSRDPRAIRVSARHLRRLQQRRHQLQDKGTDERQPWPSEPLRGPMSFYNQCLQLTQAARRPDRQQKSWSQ
hGIII sPLA2 conf: human group III sPLA2 inhibitors, confirmation, biochemical, QFRET, triplicate; 2,000 compounds, 34% hits; shares compounds with sPLA2-III inh; AID 743280, 2014; inhibition, % at 12.2 µM; recombinant hGIII-sPLA2, BODIPY PC-A2 QFRET fluorescence;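 active = mean inhibition across triplicates above the hit cutoff set in the earlier primary screen, cut at about 19% in these data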;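 note: 0% = enzyme with DMSO and 100% = DMSO wells lacking enzyme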
BODIPY interf: 535nm fluorescence optical interference, confirmation, artefact control for HGIII-sPLA2 inhibitor project, biochemical, QFRET; inhibition, % at 12.2 µM; shares compounds with sPLA2-III inh; 2,000 compounds, 8.5% hits; BODIPY FL product fluorescence interference;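 active = average inhibition above the solvent-only control mean plus 3 SD, cut at about 6% in these data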;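 note: 0% = DMSO with substrate plus product and 100% = DMSO with substrate alone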
BODIPY interf DR: 535nm fluorescence optical interference, dose response, artefact control for HGIII-sPLA2 inhibitor project, biochemical, QFRET | shares compounds with sPLA2-III inh | BODIPY FL product fluorescence interference, cell-free | IC50, µM | 240 tested, under 10 active;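 active = IC50 at or below 10 µM; inactive = IC50 above 10 µM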
An asterisk follows results filed as active. In the library only some 2.2% were active in any assay of this set; here they are far more common.

For O=S(=O)(c1ccc(NC(=S)NN=Cc2ccccc2O)cc1)N1CCCCC1 the results were HTR5A inv ctr -36, OPRM1-OPRD1 ag 2, HTR2A ag 4, MOR-DOR inv ag -10, HTR5A ag ctr 9, sPLA2-III inh 26*, hGIII sPLA2 conf 33* and BODIPY interf 9.8*.
c1cc2c(cc1CN1CCOCC1)OCO2 was read as HTR5A inv ctr 2, OPRM1-OPRD1 ag -1, HTR2A ag 0, MOR-DOR inv ag 6, HTR5A ag ctr 4 and sPLA2-III inh 6.
`COc1cc(/C=C/C(=O)OCC(=O)c2ccc(S(=O)(=O)N3CCCCC3)cc2)cc(OC)c1OC` gave HTR5A inv ctr -15, OPRM1-OPRD1 ag -4, HTR2A ag 0, MOR-DOR inv ag 18, HTR5A ag ctr 6 and sPLA2-III inh 2.
Screening CCOc1ccc(/C=N/Nc2ccccn2)cc1 returned HTR5A inv ctr 14, OPRM1-OPRD1 ag 3, HTR2A ag -2, MOR-DOR inv ag -14, HTR5A ag ctr -5 and sPLA2-III inh -19.
`O=C(O)CC1(CC(=O)NCc2cc(F)cc3c2OCOC3)CCCCC1` gave HTR5A inv ctr -21, OPRM1-OPRD1 ag -3, HTR2A ag -2, MOR-DOR inv ag 14, HTR5A ag ctr -4, sPLA2-III inh 20*, hGIII sPLA2 conf 0 and BODIPY interf -2.
`CCCCCN=C(N)N/N=C/c1c[nH]c2ccc(OC)cc12` gave HTR5A inv ctr -40, OPRM1-OPRD1 ag 8, HTR2A ag 3, MOR-DOR inv ag -44, HTR5A ag ctr 11, sPLA2-III inh 28*, hGIII sPLA2 conf 40* and BODIPY interf -37.
For COc1cc(/C=N/n2c(COc3ccccc3)n[nH]c2=S)cc(Br)c1O the results were HTR5A inv ctr -19, OPRM1-OPRD1 ag -2, HTR2A ag 9, MOR-DOR inv ag 10, HTR5A ag ctr 5 and sPLA2-III inh 7.
For O=C(O)Cc1sc(N/N=C\c2ccncc2)nc1-c1ccccc1 the results were HTR5A inv ctr -3, OPRM1-OPRD1 ag -1, HTR2A ag 3, MOR-DOR inv ag 4, HTR5A ag ctr -5, sPLA2-III inh 26*, hGIII sPLA2 conf 5 and BODIPY interf -7.
`Cc1nn(-c2ccccc2)c2sc(C(=O)N3CCN(Cc4ccc(F)cc4)CC3)cc12` gave sPLA2-III inh -6.
COc1ccc(-c2sc3ccccc3c2/C=C/c2ccc(N)cc2)cc1 was read as HTR5A inv ctr -6, OPRM1-OPRD1 ag -1, HTR2A ag 0, MOR-DOR inv ag 3, HTR5A ag ctr -1, sPLA2-III inh 22*, hGIII sPLA2 conf 28* and BODIPY interf 13*.
CSc1n[nH]c(=O)n1-c1cccc(Cl)c1 was read as HTR5A inv ctr 2, OPRM1-OPRD1 ag 0, HTR2A ag 5, MOR-DOR inv ag 1, HTR5A ag ctr 2, sPLA2-III inh 20*, hGIII sPLA2 conf -1 and BODIPY interf -6.
Screening O=C(Cc1ccc(Nc2nc(=S)[nH]c3ccccc23)cc1)NC1CCCCC1 returned sPLA2-III inh 21*, hGIII sPLA2 conf 14 and BODIPY interf -1.
CCc1c(C)nc2c(-c3ccccc3)c[nH]n2c1=O was read as HTR5A inv ctr -3, OPRM1-OPRD1 ag -1, HTR2A ag 3, MOR-DOR inv ag 4, HTR5A ag ctr 1, sPLA2-III inh 24*, hGIII sPLA2 conf 33*, BODIPY interf 5 and BODIPY interf DR >122.
CC(=O)OCC(=O)N1CCN(C(=O)C(=O)c2cccc(C(F)(F)F)c2)CC1 was read as sPLA2-III inh 22*, hGIII sPLA2 conf 4 and BODIPY interf -3.
For COc1ccc2[nH]cc(CCNC(C)=O)c2c1 the results were HTR5A inv ctr -10, OPRM1-OPRD1 ag -1, HTR2A ag 1, MOR-DOR inv ag 6, HTR5A ag ctr 3 and sPLA2-III inh 1.
Oc1ccccc1/C=N/Nc1nccnc1Cl was read as HTR5A inv ctr -7, OPRM1-OPRD1 ag -1, HTR2A ag -4, MOR-DOR inv ag 4, HTR5A ag ctr 1, sPLA2-III inh 24*, hGIII sPLA2 conf 2 and BODIPY interf 8.6*.
Cc1ccc(/C(N)=N/OC(=O)CCc2ccccc2)cc1 was read as HTR5A inv ctr -18, OPRM1-OPRD1 ag 8, HTR2A ag -4, MOR-DOR inv ag -44, HTR5A ag ctr 8, sPLA2-III inh 20*, hGIII sPLA2 conf -4 and BODIPY interf -6.
For CCCC[C@@H]1C(=O)N2N=Cc3cscc3[C@H]2N2N=Cc3cscc3[C@@H]12 the results were sPLA2-III inh 0.
O=C(NC1CCCCN(Cc2cccc(Cl)c2)C1=O)c1ccc2ccccc2c1 (stereo not given) was read as sPLA2-III inh -5.
`COc1cc(CNn2c(C)n[nH]c2=S)cc(Cl)c1OCC(=O)NC(C)(C)C` gave HTR5A inv ctr 0, OPRM1-OPRD1 ag 0, HTR2A ag -1, MOR-DOR inv ag 0, HTR5A ag ctr -3, sPLA2-III inh 29*, hGIII sPLA2 conf 25* and BODIPY interf -4.
`CCN(CC)C(=O)C12C(=O)Oc3ccccc3C1C2(C)C(=O)c1ccc(F)cc1` (stereo not given) gave HTR5A inv ctr -12, OPRM1-OPRD1 ag -2, HTR2A ag -2, MOR-DOR inv ag 11, HTR5A ag ctr 3, sPLA2-III inh 20*, hGIII sPLA2 conf -2 and BODIPY interf -8.

Screens from PubChem BioAssay.
